Measured values: PubChem BioAssay (NCATS)
Records with an inconclusive call do not appear. Where a call stands in place of a potency, no number is given. Calls of active or inactive are those of the source. Calls come from the whole dose curve; as a rule, active = well fitted inhibition curve with a large enough effect in the repeat runs; inconclusive = weak or mixed curves; inactive = no such curve, though single readings can be large or run the other way.

target: Cytochrome P450 2C9 (Homo sapiens) (UniProt P11712); test: Cytochrome P450 family 2 subfamily C member 9 (CYP2C9) small molecule antagonists: luciferase biochemical (cell-free) qHTS assay (AID 1645842); details: P450-Glo CYP2C9 enzyme assay, luciferin luminescence; series mostly up to 57.4 µM; note: nearly all actives have a fitted effect of over 55% in size
Sequence (P11712 whole entry, looked up): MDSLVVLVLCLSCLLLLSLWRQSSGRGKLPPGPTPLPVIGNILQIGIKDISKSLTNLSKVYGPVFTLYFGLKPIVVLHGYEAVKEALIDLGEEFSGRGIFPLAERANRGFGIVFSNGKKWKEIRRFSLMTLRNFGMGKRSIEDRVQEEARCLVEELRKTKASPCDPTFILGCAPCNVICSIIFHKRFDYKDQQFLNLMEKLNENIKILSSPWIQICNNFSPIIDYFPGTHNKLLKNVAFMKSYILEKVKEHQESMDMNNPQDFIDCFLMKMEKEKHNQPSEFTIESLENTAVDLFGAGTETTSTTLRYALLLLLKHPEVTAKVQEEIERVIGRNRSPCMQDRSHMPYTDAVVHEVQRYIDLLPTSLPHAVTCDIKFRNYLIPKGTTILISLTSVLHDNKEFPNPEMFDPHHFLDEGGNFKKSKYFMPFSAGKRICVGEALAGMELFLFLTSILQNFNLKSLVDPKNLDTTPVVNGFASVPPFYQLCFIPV
In short: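 P450-Glo CYP2C9 system: proluciferin substrate with enzyme in mix containing 0.4% BSA, 10 min at room temperature, then NADPH regeneration solution added and incubated 1 h at 37C. Detection reagent stopped reaction; luminescence read after 20 min as RLU.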
Potency is the fitted concentration of half-maximal effect.

Compound | Potency
O=C(CCBr)N1CCN(C(=O)CCBr)CC1 | inactive
NC(=O)CCCCC1CCSS1 (stereo not drawn) | inactive
CCCCCCCCCCC(CO)CCCCCCCC (stereo not drawn) | inactive
Nc1ccncc1N | inactive
CO[C@@]1(NC(=O)C(C(=O)O)c2ccc(O)cc2)C(=O)N2C(C(=O)O)=C(CSc3nnnn3C)CO[C@@H]21 (stereo partly drawn) | inactive
OCCN1C[C@H](O)[C@@H](O)[C@H](O)[C@H]1CO | inactive
O=C(O)COC(=O)Cc1ccccc1Nc1c(Cl)cccc1Cl | 17.4 µM (active)
C[C@@H]1CCC[C@H](C)N1 | inactive
CN1CCN(C(=O)C2CCCCC2)CC1 | inactive
CC(=O)OCC(COC(C)=O)OC(C)=O | inactive
O=C(/C=C/c1ccccc1)OCc1ccccc1 | 12.3 µM (active)
CC1CC(OC(=O)c2ccccc2O)CC(C)(C)C1 (stereo not drawn) | inactive
CCCCCCCCCCCCCCCCCCO | inactive
NS(=O)(=O)c1ccc(C(=O)O)cc1 | inactive
CC(=O)N[C@@H](Cc1ccc(O)cc1)C(=O)O | inactive
Cc1ccc(S(=O)(=O)NC(=O)NC2CCCCCCC2)cc1 | 17.4 µM (active)
O=c1[nH]c(=O)c2ccccc2o1 | inactive
C[C@H]1COc2c(C3(N)CC3)c(F)cc3c(=O)c(C(=O)O)cn1c23 | inactive
CN1C(=O)CC(c2ccccc2)C1=O (stereo not drawn) | inactive
O=C(O)c1cc(=O)c2ccccc2o1 | inactive
Nc1ncnc2c1ncn2[C@@H]1O[C@H](COP(=O)(O)O)[C@@H](O)[C@H]1O | inactive
CC1CCN(CCCC(=O)c2ccc(F)cc2)CC1 | inactive
C[N+](C)(C)CC[N+]1(C)Cc2c(Cl)c(Cl)c(Cl)c(Cl)c2C1 | inactive
